Assay results published in PubChem BioAssay (NCI).
About 83,000 compounds went through this panel and 20% of them were active in at least one assay; those are over-represented in the sample as a whole.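 Plates (96-well) were seeded with cells, treated with compound at one concentration, and incubated for 48 hours before percent growth was determined.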 Values without a mark were called inactive. Calls of active or inactive are those of the source. The calls were made as follows: active = growth percent below 10; inactive = the rest.

Key:
Assay in all cases: NCI-60 one-dose screen, 48 h (100 = growth as untreated, 0 = no growth, -100 = all killed)
Details in all cases: 10 µM unless noted
NCI-H23 lung = system: NCI-H23 lung
NCI-H322M lung = system: NCI-H322M lung
HOP-62 NSCLC = system: HOP-62 NSCLC
NCI-H460 lung = system: NCI-H460 lung
HOP-92 NSCLC = system: HOP-92 NSCLC
NCI-H522 lung = system: NCI-H522 lung
A549/ATCC NSCLC = system: A549/ATCC NSCLC
786-0 renal = system: 786-0 renal
COLO 205 colon = system: COLO 205 colon
DU-145 prostate = system: DU-145 prostate
K-562 leukemia = system: K-562 leukemia
MALME-3M melanoma = system: MALME-3M melanoma
MDA-MB-231 breast = system: MDA-MB-231 breast
RXF 393 renal = system: RXF 393 renal
SF-268 CNS = system: SF-268 CNS
SF-295 CNS = system: SF-295 CNS
SF-539 CNS = system: SF-539 CNS
UACC-257 melanoma = system: UACC-257 melanoma
M14 melanoma = system: M14 melanoma
HCT-15 colon = system: HCT-15 colon

| Compound | growth (NCI-H23 lung) [%] | growth (NCI-H322M lung) [%] | growth (HOP-62 NSCLC) [%] | growth (NCI-H460 lung) | growth (HOP-92 NSCLC) | growth (NCI-H522 lung) | growth (A549/ATCC NSCLC) [%] | growth (786-0 renal) [%] | growth (COLO 205 colon) | growth (DU-145 prostate) | growth (K-562 leukemia) | growth (MALME-3M melanoma) [%] | growth (MDA-MB-231 breast) [%] | growth (RXF 393 renal) [%] | growth (SF-268 CNS) [%] | growth (SF-295 CNS) | growth (SF-539 CNS) | growth (UACC-257 melanoma) [%] | growth (M14 melanoma) [%] | growth (HCT-15 colon) [%] |
| --- | --- | --- | --- | --- | --- | --- | --- | --- | --- | --- | --- | --- | --- | --- | --- | --- | --- | --- | --- | --- |
| COC(=O)/C(CCC=C(C)C)=C1\[C@@H](OC(C)=O)C[C@@]2(C)[C@H]1C[C@@H](O)[C@H]1[C@@]3(C)CC[C@H](NCCO)[C@@H](C)[C@@H]3CC[C@@]12C | 97.7 | 101 | 106 | 105% | 93.6% | 99.9% | 109 | 98.7 | 103% | 104% | 94.8% | 93 | 106 | 109 | 104 | 101% | 101% | 107 | 94.2 | 103 |
| COC(=O)C1=C(C)NC(C)=C(C(=O)OC)C(N2C(=O)CCC2=O)C1 (stereo not given) | 96.8 | 91.2 | 109 | 101% | 101% | 7.93% (active) | 77.6 | 99.2 | 114% | 90.1% | 35.8% | 80.8 | 95.8 | 104 | 93.9 | 118% | 103% | 66.5 | 85 | 78.4 |
| COc1ccc(Br)c(/C=C2\SC(=Nc3ccc(O)cc3)NC2=O)c1 | 92.1 | 99.8 | 96.2 | 102% | 83.2% | 77.2% | 87.2 | 82.8 | 102% | 98.1% | 84.4% | 89.6 | 108 | 83.7 | 74 | 98.3% | 85.4% | 102 | 97.8 | 79.3 |
| Cc1nc(Nc2ccccn2)sc1C(=O)/C=C/c1ccc(Cl)cc1 | 22.7 | 32.1 | 16.4 | 3.86% (active) | 31.8% | -39.3% (active) | 17.2 | 19.7 | -21.5% (active) | 6.68% (active) | 8.43% (active) | 50.3 | 20.4 | 20.2 | 19.9 | 4.33% (active) | -8.91% (active) | 41.8 | 11.6 | 11.7 |
| O=C(CSc1ccc2nnc(-c3cccc(F)c3)n2n1)Nc1ccc2c(c1)OCO2 | 76.5 | 85 | 81.4 | 81.1% | -6.23% (active) | 85.4% | 52.8 | 93.6 | 112% | 77.1% | 74.2% | 81 | 48.9 | 98.5 | 51.3 | 91.6% | 84.3% | 94.8 | 83.9 | 66.1 |
| Cc1cc2c(c(C)c1Cl)C(=O)/C(=C/c1ccco1)O2 | 87.9 | 99.2 | 96.7 | 94.7% | 129% | 85.3% | 103 | 105 | 113% | 103% | 98.5% | 102 | 82.3 | 124 | 109 | 109% | 101% | 97.4 | 93.2 | 70.8 |
| COc1ccc(/C=c2\sc3n(c2=O)NC2C(N=3)N(C)C(=O)N2C)cc1 (stereo not given) | 96.6 | 92 | 101 | 108% | 100% | 86.6% | 99.8 | 97.7 | 102% | 110% | 89.3% | 97.6 | 96.8 | 101 | 93.5 | 100% | 95.5% | 102 | 96.5 | 96.4 |
| COc1nccc2cc3c(=O)n4c(cc5ccccc54)c(=O)n3c12 | 89.8 | 86.3 | 82.3 | 103% | 118% | 93.7% | 104 | 102 | 102% | 111% | 91.9% | 85.7 | 90.3 | 112 | 101 | 106% | 104% | 114 | 97.2 | 91.4 |
